We go through 32 molecules from PubChem BioAssay (EPA / NIEHS).

Active and inactive are the calls of the source. The calls were made as follows: active = hit-call score of the fitted dose curve at least 0.9, where 1 is the maximum; inactive = score below 0.9.

Read-out in the assay: Fatty Acid-Binding Protein 1 (FABP1), FABP1 (gene 2168)
The assay is described as follows: LTEA_HepaRG_FABP1: Life Technologies and Expression Analysis (LTEA) Assay for Fatty Acid-Binding Protein 1 (FABP1) using HepaRG (AID 2283494). Particulars: mRNA level, 48 h; actives raise or lower the signal. In outline:
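FABP1 expression by TaqMan qRT-PCR, normalised to three housekeeping genes, in HepaRG cells after 48 h chemical treatment. Eight-point half-log series topping at 100 uM in 0.5% DMSO, duplicates; gain or loss fitted relative to vehicle.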
In the case of `CC(C)(O)C(=O)Nc1ccc([N+](=O)[O-])c(C(F)(F)F)c1`, the concentration at half-maximal activity (AC50) (usually the concentration at which the activity in the assay is half-maximal) was 25 µM (active). As to `CCC(C)(CC)c1cc(NC(=O)c2c(OC)cccc2OC)on1`, the concentration at half-maximal activity (AC50) was 4.89 µM (active). With `Cc1ccccc1O`, the result was inactive. Same read-out and setting: for `CN(C)CCO` the value was “inactive”.

For `Cc1ccccc1CO[C@@H]1C[C@@]2(C(C)C)CC[C@]1(C)O2`, the molecule was called inactive. Regarding `Cc1cc(-c2ccc(N)c(C)c2)ccc1N`, the concentration at half-maximal activity (AC50) is 24.9 µM (active). As for `c1cc2ccc3cccc4ccc(c1)c2c34`, the molecule was classed as inactive. Consider `Oc1c(Cl)c(Cl)c(Cl)c(Cl)c1Cl`, for which the concentration at half-maximal activity (AC50) was 2.35 µM (active). Turning to `O=NN(c1ccccc1)c1ccccc1`, the molecule was classed as inactive. With `Clc1ccc(C(c2ccccc2Cl)C(Cl)(Cl)Cl)cc1` (configuration not stated), the AC50 was 33.9 µM (active). As for `NS(=O)(=O)C(F)(F)C(F)(F)C(F)(F)C(F)(F)C(F)(F)C(F)(F)C(F)(F)C(F)(F)F`, the AC50 was 9.04 µM (active). Regarding `O=S(=O)(O)C(F)(F)C(F)(F)C(F)(F)C(F)(F)F`, the molecule was classed as inactive. On the same count and under the same terms, for `Nc1ccc(-c2ccc(N)cc2)cc1` the value was “inactive”; for `C=CC(N)=O`, “inactive”; for `CCOCCOC(C)=O`, “inactive”.

In the case of `O=C(O)C(F)(F)C(F)(F)C(F)(F)C(F)(F)C(F)(F)C(F)(F)C(F)(F)C(F)(F)F`, the AC50 is 81.1 µM (active). For `CCCCCCCCCc1ccc(O)cc1`, the half-maximal activity concentration (AC50) was 50 µM (active). With `CO/C=C(/C(=O)OC)c1ccccc1COc1cccc(C(F)(F)F)n1`, the half-maximal activity concentration (AC50) was 5.35 µM (active). On the same count and under the same terms, for `ClC1=C(Cl)[C@]2(Cl)[C@@H]3[C@@H]4C[C@@H]([C@H]5O[C@@H]45)[C@@H]3[C@@]1(Cl)C2(Cl)Cl` the value was 0.0265 µM (active). As to `Cc1ccccc1[N+](=O)[O-]`, the call was inactive. Still for that read-out and setting: for `Oc1ccc(Cl)cc1Cl` the value was “inactive”; for `Clc1ccc(C(Cl)(Cl)Cl)cc1`, “inactive”. Turning to `C=CC(=O)NCNC(=O)C=C`, the AC50 is 50 µM (active). Turning to `C1CC2OC2CC1C1CO1` (configuration not stated), the outcome was inactive. As to `O=C(NC(=O)c1c(F)cccc1F)Nc1cc(Cl)c(OC(F)(F)C(F)F)c(Cl)c1`, the half-maximal activity concentration (AC50) is 25.1 µM (active). With `O=C(NC(=O)c1cc(F)c(F)cc1Cl)Nc1cc(F)ccc1N1CCC(C(=O)O)CC1`, the molecule was called inactive. Regarding `ClC(Cl)=C(c1ccc(Cl)cc1)c1ccc(Cl)cc1`, the concentration at half-maximal activity (AC50) is 50 µM (active).

With `CCC(C)(c1ccc(O)cc1)c1ccc(O)cc1`, the call was inactive.

Consider `COS(=O)(=O)OC`, for which the result was inactive. For the molecule `N#Cc1ccc(N(CC(N)=O)CC(F)(F)F)cc1C(F)(F)F`, the concentration at half-maximal activity (AC50) is 2.3 µM (active). In the case of `CCC(=O)O[C@H]1CC[C@H]2[C@@H]3CCC4=CC(=O)CC[C@]4(C)[C@H]3CC[C@]12C`, the AC50 was 19.9 µM (active). As for `CCCCCCCCOC(=O)c1ccccc1C(=O)OCCCCCCCC`, the result was inactive.
